Measurements as given in article PMC5540273 (PLoS ONE, 2017).

Columns and labels:
[1] = test system: T1, RSK1(Kin.Dom.2-C-terminal)
T1 construct: gene RPS6KA1

[2] = test system: T2, RSK2(Kin.Dom.1-N-terminal)
T2 construct: gene RPS6KA3

[3] = test system: T3, RSK2(Kin.Dom.2-C-terminal)
T3 construct: gene RPS6KA3

[4] = test system: T4, RSK3(Kin.Dom.2-C-terminal)
T4 construct: gene RPS6KA2
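Also: kd values determined as follow-up on hits from a single-replicate KINOMEscan panel screen.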

SMILES: C[C@@H]1CC[C@H](C(=O)NC2CCCCC2)CN1c1cc(-c2ccc3c(N)n[nH]c3c2)nc(N)n1 [GSK2291363]
- Kd (ROCK1): 210 nM
- Kd (ROCK2): 150 nM

SMILES: CCc1nc(-c2cccc(C)c2)c(-c2ccncc2)s1
- Kd [1]: 250 nM

SMILES: COc1cc(Nc2ccnc3ccc(C(F)(F)F)cc23)cc(OC)c1OC [GW577382]
- Kd [2]: > 10000 nM

SMILES: O=C(Nc1ccc2c(c1)OCO2)NC1CCN(c2ccnc(NCc3ccc(F)cc3)n2)CC1 [GSK1379859]
- Kd [3]: > 10000 nM

SMILES: Nc1nc(-c2ccccc2F)c(-c2ccnc3ccccc23)s1 [GW560459]
- Kd [3]: 790 nM

SMILES: CC(C)(C)c1ccc(C(=O)Nc2cn3cc(-c4ccccc4)ccc3n2)cc1
- Kd [4]: > 10000 nM

SMILES: Cl.NS(=O)(=O)c1cccc(Nc2cc(-c3ccc(F)cc3)n[nH]2)c1 [GW824645]
- Kd (SGK2): > 10000 nM

SMILES: COc1cc2ncn(-c3cc(OCc4ccncc4Br)c(C(N)=O)s3)c2cc1OC [GW854278]
- Kd (SLK): 680 nM

SMILES: COc1ccc(CNC(=O)NC2CCN(c3ccnc(Nc4ccc(F)cc4)n3)C2)cc1 (stereo not shown) [GSK1379706]
- Kd (SRPK2): > 10000 nM
